Test [1] relates to XIP peptide (Xip251-270) binding. As to the kind of experiment: small-molecule binders of XIP peptide, primary screen, biochemical, small-molecule microarray, fluorescence 635/667 nm, 0.1 µg/mL protein (AID 1182). The settings on record: fluorescent protein binding, 635 nm, higher = more signal, called active from +8 up or from −8 down.
Test [2] concerns XIP peptide (Xip251-270). As to the kind of experiment: small-molecule binders of XIP peptide, primary screen, biochemical, small-molecule microarray, fluorescence 635/667 nm, 0.5 µg/mL protein (AID 1183). The settings on record: small-molecule microarray binding, fluorescence 635 nm; higher = more signal.
The nature of test [3]: Plasmodium falciparum growth inhibition, primary screen, strain 3D7, DAPI fluorescence, 100 nL (AID 1184).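 Also: parasites grown inside human red blood cells in medium with human serum.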 The settings on record: P. falciparum 3D7 growth, 3 d, higher = more signal.
Test [4] deals with Homeobox protein Hox-A13 (Mus musculus) (UniProt Q62424). As to the kind of experiment: inhibitors of HoxA13-DNA binding, primary screen, biochemical, fluorescence polarization, labeled oligonucleotide (AID 1185). The settings on record: 15 min, higher = more signal, called active from +8 up or from −8 down. (Fluorescence polarisation rises when a labelled molecule tumbles more slowly, as on binding a larger partner.)

Test [5] can be described thus: inhibitors of hydroxyurea-induced Chk1 phosphorylation, primary screen, imaging, HeLa, phospho-Chk1 antibody, percent positive cells (AID 1186). The settings on record: hydroxyurea-induced phospho-Chk1 immunofluorescence imaging, higher = more signal.
The nature of test [6]: inhibitors of hydroxyurea-induced Chk1 phosphorylation, primary screen, imaging, HeLa, phospho-Chk1 nuclear intensity (AID 1187). As to conditions: hydroxyurea-induced phospho-Chk1 immunofluorescence imaging, higher = more signal.

The structures appear in SMILES notation. Calls of active or inactive are those of the source. Unless noted, no rule for the calls is given here.

Homeobox protein Hox-A13 (Mus musculus), sequence (Q62424 whole entry, looked up): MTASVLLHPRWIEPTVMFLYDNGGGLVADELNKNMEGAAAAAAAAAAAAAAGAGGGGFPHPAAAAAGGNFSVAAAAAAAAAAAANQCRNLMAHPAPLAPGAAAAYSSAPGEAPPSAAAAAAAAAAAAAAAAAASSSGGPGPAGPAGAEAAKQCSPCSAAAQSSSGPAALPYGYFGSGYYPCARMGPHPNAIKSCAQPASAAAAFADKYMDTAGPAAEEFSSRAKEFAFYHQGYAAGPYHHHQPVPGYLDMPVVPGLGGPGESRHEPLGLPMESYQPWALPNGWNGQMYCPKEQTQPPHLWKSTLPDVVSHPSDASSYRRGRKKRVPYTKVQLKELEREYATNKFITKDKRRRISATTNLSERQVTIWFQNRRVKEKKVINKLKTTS

On to `Cc1nc2cc(Br)ccc2c(=O)n1Cc1cccc(O)c1`, for which the composite z-score in test [1] is 0.651 (inactive); in test [2], 0.529. Also, the z-score in test [3] is -0.563; in test [4] it was 0.464 (inactive); in test [5], 0.18 (inactive); in test [6], 0.257 (inactive).
As to `CN(C)CCCNC(=O)[C@@H]1c2ccccc2C(=O)N(C2CCCCC2)[C@H]1c1ccc(CO)cc1`, the composite z-score in test [1] is 2.33 (inactive); in test [2] it was 0.834. Besides, the z-score is -1.99 in test [3], 1.8 (inactive) in test [4], 0.208 (inactive) in test [5] and 0.393 (inactive) in test [6].
Regarding `O=C1O[C@H](c2ccccc2)[C@H](c2ccccc2)N2[C@H]1[C@@H](C(=O)Nc1nc3ccccc3s1)[C@]1(C(=O)Nc3ccc(C#CC4=CCCCC4)cc31)[C@H]2c1ccc(O)cc1`, the composite z-score is 0.847 (inactive) in test [1] and 0.541 in test [2]. Moreover, the z-score is -0.987 in test [3], 3.34 (inactive) in test [4], -0.433 (inactive) in test [5] and -0.749 (inactive) in test [6].
Consider `COc1ccc(CCNC(=O)[C@@]2(Cc3ccccc3I)c3ccccc3C(=O)N(Cc3ccccc3Cl)[C@H]2c2ccc(CO)cc2)cc1`, for which the composite z-score in test [1] is 0.71 (inactive); in test [2], 0.765. Besides, the z-score was -1.23 in test [3], -3.36 (inactive) in test [4], 0.207 (inactive) in test [5] and -0.304 (inactive) in test [6].
For the compound `[N-]=[N+]=Nc1ccccc1[C@@H]1OC(c2ccc(OCCCO)cc2)=N[C@]1(Cc1ccccc1)C(=O)NCc1ccccc1`, the composite z-score in test [1] was 0.174 (inactive); in test [2], 0.804. The z-score in test [3] was -1.97; in test [4] it was -0.694 (inactive); in test [5], 0.458 (inactive); in test [6], 0.433 (inactive).
Consider `COCCOC(=O)N1C(=O)[C@@]2(c3cc(C#CCNC(N)=O)ccc31)[C@H](c1ccc(OCCO)cc1)N1[C@H](c3ccccc3)[C@H](c3ccccc3)OC(=O)[C@H]1[C@@H]2C(N)=O`, for which the results for the composite z-score in test [1] and in test [2] were 0.236 (inactive) and 0.442, respectively. Besides, the z-score is 0.691 in test [3], -2.25 (inactive) in test [4], 0.139 (inactive) in test [5] and 0.189 (inactive) in test [6].
For `COc1ccc(C#Cc2ccc3c(c2)[C@]2(C(=O)N3)[C@H](c3ccc(OCCO)cc3)N3[C@H](c4ccccc4)[C@H](c4ccccc4)OC(=O)[C@H]3[C@@H]2C(=O)N2CCc3cc(OC)c(OC)cc3C2)cc1`, the composite z-score in test [1] is 0.119 (inactive); in test [2], 0.659. Moreover, the z-score in test [3] was -1.92; in test [4], 2.11 (inactive); in test [5], -0.0018 (inactive); in test [6] it was 0.0006 (inactive).
For `CN(C)C(=O)[C@@]1(Cc2ccccc2)COC(c2ccc(OCCCO)cc2)=N1`, the composite z-score in test [1] was 0.205 (inactive); in test [2] it was 0.845. For the same compound, the z-score in test [3] is -0.627; in test [4], -6.02 (inactive); in test [5], -1.01 (inactive); in test [6], -1.03 (inactive).
For the compound `O=C1C[C@@](C(=O)NCC(F)(F)F)(c2ccc([N+](=O)[O-])cc2)[C@@H](c2ccc(CO)cc2)N1CC12CC3CC(CC(C3)C1)C2`, the composite z-score in test [1] is 1.13 (inactive); in test [2] it was 0.709. Further, the z-score in test [3] was -1.43; in test [4] it was -4.42 (inactive); in test [5], -0.123 (inactive); in test [6], -0.661 (inactive).
For the compound `O=C(NCC(O)CO)[C@@]1(CCS(=O)(=O)c2ccccc2)COC(c2ccc(OCCCO)cc2)=N1` (some centres not stated), the results for the composite z-score in test [1] and in test [2] were -0.119 (inactive) and 0.696, respectively. Besides, the z-score in test [3] is -0.475; in test [4], -5.1 (inactive); in test [5] it was -0.275 (inactive); in test [6], -0.556 (inactive).
For `COCCOC(=O)N1C(=O)[C@@]2(c3ccccc31)[C@H](c1ccccc1OCCO)N1[C@H](c3ccccc3)[C@H](c3ccccc3)OC(=O)[C@H]1[C@@H]2C(=O)N1CCCCCCC1`, the composite z-score is 1.55 (inactive) in test [1] and 0.846 in test [2]. Further, the z-score in test [3] was -2.01; in test [4], 2.31 (inactive); in test [5], 0.203 (inactive); in test [6], 0.424 (inactive).
For `C=CCN1C(=O)[C@@]2(O[C@@H](CCO)[C@H]([Si](C)(C)c3ccc(OC)cc3)[C@H]2C)c2cc(N3CCOC3=O)ccc21`, the composite z-score in test [1] is 0.341 (inactive); in test [2] it was 0.68. Further, the z-score in test [3] was -2.39; in test [4] it was -5.97 (inactive); in test [5] it was -0.0674 (inactive); in test [6], 0.0448 (inactive).
Turning to `COC(=O)[C@@]1(Cc2ccc(F)cc2)[C@H]2c3cc(C(=O)N(C)C)n(Cc4ccc(O)c(OC)c4)c3C[C@H]2CN1C(=O)c1ccccc1`, the composite z-score in test [1] was 0.0137 (inactive); in test [2], 0.744. Further, the z-score is -1.76 in test [3], -6.34 (inactive) in test [4], -0.156 (inactive) in test [5] and -0.131 (inactive) in test [6].
For the compound `COCCOC(=O)N1C(=O)[C@@]2(c3cc(C#CC4=CCCCC4)ccc31)[C@H](c1ccc(O)cc1)N1[C@H](c3ccccc3)[C@H](c3ccccc3)OC(=O)[C@H]1[C@@H]2C(=O)NC[C@H](O)c1ccccc1`, the composite z-score was 0.816 (inactive) in test [1] and 0.75 in test [2]. Further, the z-score in test [3] is -1.69; in test [4] it was 1.07 (inactive); in test [5] it was -0.0889 (inactive); in test [6] it was 0.129 (inactive).
On to `O=C1C2C=CC(C(O)c3ccc4c(c3)OCO4)N(Nc3ccccc3)C2C(=O)N1c1ccccc1` (configuration not stated), for which the values for the composite z-score in test [1] and in test [2] were 0.395 (inactive) and 0.795, respectively. The z-score is -0.214 in test [3], -1.49 (inactive) in test [4], 0.104 (inactive) in test [5] and 0.614 (inactive) in test [6].
As for `COCCOC(=O)N1C(=O)[C@@]2(c3cc(C#CC4=CCCCC4)ccc31)[C@H](C(=O)N1CCCCCCC1)[C@H]1C(=O)O[C@H](c3ccccc3)[C@H](c3ccccc3)N1[C@@H]2c1ccc(OCCO)cc1`, the composite z-score is -0.404 (inactive) in test [1] and 0.56 in test [2]. The z-score was -2.01 in test [3], -15.8 (active) in test [4], 0.0039 (inactive) in test [5] and -0.192 (inactive) in test [6].
With `O=C1O[C@H](c2ccccc2)[C@H](c2ccccc2)N2[C@H]1[C@@H](C(=O)N1CCCCCCC1)[C@]1(C(=O)Nc3ccc(C#CC4(O)CCCCCC4)cc31)[C@H]2c1ccc(O)cc1`, the composite z-score was 1.81 (inactive) in test [1] and 0.466 in test [2]. Moreover, the z-score in test [3] is -0.372; in test [4], 1.68 (inactive); in test [5], -0.216 (inactive); in test [6], -1.07 (inactive).

The values are drawn from PubChem BioAssay.
